Drawing on paper PMC7819943, “Rice protein-binding microarrays: a tool to detect cis-acting elements near promoter regions in rice”, this text covers binding signal for 45 sequences.

Whole data set: some 68,000 sequences, median “fluorescence intensity (a.u.)” near 9,100, cut for the highest 2% near 16,000. What follows is part of a selection rich in the highest values, with near analogues and random picks from the rest.

OsWRKY34, sequence (Q0JBA9 entry or part of it): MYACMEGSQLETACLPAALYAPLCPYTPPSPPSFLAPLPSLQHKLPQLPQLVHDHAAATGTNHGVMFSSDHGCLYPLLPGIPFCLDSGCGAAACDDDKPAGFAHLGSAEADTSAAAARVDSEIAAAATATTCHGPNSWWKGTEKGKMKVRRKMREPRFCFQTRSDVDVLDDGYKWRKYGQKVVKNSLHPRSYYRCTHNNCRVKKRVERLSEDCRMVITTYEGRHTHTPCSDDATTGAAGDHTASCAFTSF

The target in the experiment is OsWRKY34 (Oryza sativa, UniProt Q0JBA9 1-250). Kind of experiment: protein-binding microarray (RPBM); PBS, 2% BSA, 51.3 ng/ul salmon testes DNA, 50 uM zinc acetate, 200 nM TF, 25 C, 1 h; high values mean tight binding. The settings on record: protein: recombinant; tags: N-terminal polyhistidine and DsRed monomer fusion (pET32a); label: CyDye5-dUTP incorporated in the synthesized complementary strand; 3' TTTTT single-stranded linker to array surface; dsDNA, one strand shown. The procedure, abridged:
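Polyhistidine-tagged DsRed fusions of transcription factors, joined at the N-terminus, were expressed in E. coli BL21-CodonPlus and isolated on Ni–NTA. They were incubated at 200 nM for 1 h at 25 °C on a custom Agilent array, double-stranded and BSA-blocked, in PBS with 2% BSA, salmon testes DNA and 50 µM zinc acetate. The binding signal is per-feature fluorescence intensity (arbitrary units) read on an Axon 4000B scanner after washing.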
“TATAGGTATTCACTACCTTATCATTTATTCATACCTTGTTCGGAGTCACCTAGTGCAG”: the binding signal is 8060 fluorescence intensity (a.u.).

For “GATGGCTACCTAGCTGACACGCAACGCCGGCCTCCGGATCCGGAGTCACCTAGTGCAG”, the binding signal is 10600 fluorescence intensity (a.u.).

For “TCCTTTGACTTTTTAACCAGCTGTCTACTAGTAGTACTACCGGAGTCACCTAGTGCAG”, the binding signal is 17800 fluorescence intensity (a.u.).

With “ATTTGGGGTTTGGATACTTGAACTTTATTTTGACTTCTGACGGAGTCACCTAGTGCAG”, the binding signal was 14000 fluorescence intensity (a.u.).

Turning to “GCATTCACTCCATCGCACCACTTCATGCCGCAAAATGTTTCGGAGTCACCTAGTGCAG”, the binding signal is 9970 fluorescence intensity (a.u.).

For “TCTTGGTTACATGGTGGTTGGTGTTTCATTCTCTTGTTTTCGGAGTCACCTAGTGCAG”, the binding signal is 10000 fluorescence intensity (a.u.).

In the case of “AGGACGATGGGCGCGATGGGATTTGTTCTTGACTGTTTTACGGAGTCACCTAGTGCAG”, the binding signal is 12000 fluorescence intensity (a.u.).

With “GACTCGGCGGCCTCTGCTCCTCCGCTCGTTCCTCTCCCGACGGAGTCACCTAGTGCAG”, the binding signal was 11100 fluorescence intensity (a.u.).

Turning to “GCGAGAGGGGACTGGGGAGGGGAGGGGCGGCGCTCGCTGGCGGAGTCACCTAGTGCAG”, the binding signal was 12500 fluorescence intensity (a.u.).

On to “CTACACTCCTAATCTCTCTCTCTTTCTCGAGTGGAATCCACGGAGTCACCTAGTGCAG”, for which the binding signal was 8970 fluorescence intensity (a.u.).

On to “GTGCTAAAAAGTCAACGGTGTCAAATATTTAGAAATGAAGCGGAGTCACCTAGTGCAG”, for which the binding signal is 21200 fluorescence intensity (a.u.).

As to “TTGCTTGTGTTGGGCCGTAGGGTTTTTGTTTTTTTTTTTGCGGAGTCACCTAGTGCAG”, the binding signal was 8410 fluorescence intensity (a.u.).

As to “ACGGTGGCGTTGTGCCCTGTGATGGTGTCCGCGTTGTGTCCGGAGTCACCTAGTGCAG”, the binding signal is 8990 fluorescence intensity (a.u.).

As for “CAACATACAGGGAGTTTTTACCGGCCGCCCTCTACTCTCACGGAGTCACCTAGTGCAG”, the binding signal is 9800 fluorescence intensity (a.u.).

With “CCCTGGTTTCCGTGTCCAATGTTTGACCGTCCGTCTTATTCGGAGTCACCTAGTGCAG”, the binding signal was 10200 fluorescence intensity (a.u.).

As for “AGCAGAGATTTTTACCACGTGTCTCAACAAATAGCCACATCGGAGTCACCTAGTGCAG”, the binding signal was 8050 fluorescence intensity (a.u.).

As for “GTGCCTAACAATCTGCTGCTTTTTACCCGCCAAGTATCTTCGGAGTCACCTAGTGCAG”, the binding signal is 8180 fluorescence intensity (a.u.).

“GTTATAGCGCATCTATCAATCGTACTAAATTTCATTGTCCCGGAGTCACCTAGTGCAG”: the binding signal is 8450 fluorescence intensity (a.u.).

In the case of “GTGTGTGCTGTGGTGGAGAGGAGAAAGGGAGGAAGAAGAGCGGAGTCACCTAGTGCAG”, the binding signal is 8140 fluorescence intensity (a.u.).

Regarding “AATTTTCCGTTTCTCCTTTTCTTGCTTTGTTTTTTCCTTGCGGAGTCACCTAGTGCAG”, the binding signal is 15200 fluorescence intensity (a.u.).

“CACCTTGACTCAGCGTGGTTGACTCTAGTCAACTTGTCACCGGAGTCACCTAGTGCAG”: the binding signal is 10400 fluorescence intensity (a.u.).

As to “GTGCGCGTTCTTGGTGTTATGGAGGCGGGTCTCGGCGGGGCGGAGTCACCTAGTGCAG”, the binding signal was 17600 fluorescence intensity (a.u.).

For “AAATCATTTAGAAACACAACCTTTTCCACTGTTCAGGATTCGGAGTCACCTAGTGCAG”, the binding signal is 8030 fluorescence intensity (a.u.).

“GTAGCAATGGGCGGCGGGGAGCGGGGCTGAGCGGCAGCCGCGGAGTCACCTAGTGCAG”: the binding signal was 8150 fluorescence intensity (a.u.).

Consider “GATGAGTGGTGATTGGTGAAGATATCTGGTGGTTTTGGGACGGAGTCACCTAGTGCAG”, for which the binding signal is 8630 fluorescence intensity (a.u.).

As for “TGCGTTGACTTTATCTTCAAATTAATTATGTGCTAATAGGCGGAGTCACCTAGTGCAG”, the binding signal was 22300 fluorescence intensity (a.u.).

With “AGTTACCGTTCTAGTCAGGGGCGGATCCAGCGTGGGGCGGCGGAGTCACCTAGTGCAG”, the binding signal was 12600 fluorescence intensity (a.u.).

Consider “GGCTGCTTCAGGGGCGTGGGAGAGGTTTGGGGTTGGTTCACGGAGTCACCTAGTGCAG”, for which the binding signal is 16000 fluorescence intensity (a.u.).

Consider “TTTTTGTCTTATTGTTTTGTTTATTTTATTTCAGTTTATTCGGAGTCACCTAGTGCAG”, for which the binding signal is 9760 fluorescence intensity (a.u.).

Regarding “CGTTGACTTTTTTAAATATGTTTGACCGTTTATGTTATTTCGGAGTCACCTAGTGCAG”, the binding signal was 44100 fluorescence intensity (a.u.).

Take “TCATTTGTCATCCATAAGTTTATATTTTGTACTTTTAGTTCGGAGTCACCTAGTGCAG”: the binding signal was 8550 fluorescence intensity (a.u.).

On to “GCCGTCCGCCGTGAGCCGGTGCTGTCCACGACGTCGTCTTCGGAGTCACCTAGTGCAG”, for which the binding signal was 9640 fluorescence intensity (a.u.).

Take “CCGTTGACTTTTTAGTACGTGTTTGATTCATTCTTAAATACGGAGTCACCTAGTGCAG”: the binding signal was 16200 fluorescence intensity (a.u.).

On to “GTTGTATAGGTTGGTTTTTTATGTATGACGCCGTTGACTTCGGAGTCACCTAGTGCAG”, for which the binding signal is 17100 fluorescence intensity (a.u.).

As to “CTCCGTCGCTGACTGCAACCTCCACCCACACGGCACCCATCGGAGTCACCTAGTGCAG”, the binding signal is 8090 fluorescence intensity (a.u.).

With “TTGTTTTCTACTCCTAATACTCTTTTGTCTGTCTCATCTGCGGAGTCACCTAGTGCAG”, the binding signal was 12400 fluorescence intensity (a.u.).

In the case of “TGCCAAAGCTCTATCCATTTTGCCTCTACTCAATCGTCCACGGAGTCACCTAGTGCAG”, the binding signal was 10200 fluorescence intensity (a.u.).

On to “GGGGTGGCGGTGGCGGTGGTGGTGGTGGTGGTGGTGGAGTCGGAGTCACCTAGTGCAG”, for which the binding signal is 41600 fluorescence intensity (a.u.).

“GCATCCTTTTCATTGGCCTTTGCGTGTAATTTGGGGCATGCGGAGTCACCTAGTGCAG”: the binding signal is 9230 fluorescence intensity (a.u.).

Consider “CTCCTCTTTGTGTGTAGACTGAAAAGGTGGAAAGTTTACCCGGAGTCACCTAGTGCAG”, for which the binding signal is 9750 fluorescence intensity (a.u.).

For the sequence “ATACATTTATTCCTTCTTAGAGTCACTACTCTTCATTGAACGGAGTCACCTAGTGCAG”, the binding signal was 8060 fluorescence intensity (a.u.).

Consider “CATATGTTTACACCCAAATTTGGCACCTAGGATTAAAATACGGAGTCACCTAGTGCAG”, for which the binding signal is 8350 fluorescence intensity (a.u.).

With “TCCTGTCCAGTCTCCACTCGCAAACCCTTCTCGCCGCCATCGGAGTCACCTAGTGCAG”, the binding signal is 10400 fluorescence intensity (a.u.).

On to “GGCGAGCGCGTCGTGGAGGGCGGGGAGGGAGTCGGGCTGGCGGAGTCACCTAGTGCAG”, for which the binding signal was 14400 fluorescence intensity (a.u.).

For the sequence “ATCACCAGTTGCCATTCTGTCACCTCAACTTAGAACATACCGGAGTCACCTAGTGCAG”, the binding signal was 8290 fluorescence intensity (a.u.).
